Assay results published in PubChem BioAssay (NCATS).
Inconclusive results are not listed. Activity calls are given as the source filed them. Unless noted, the call rests on the fitted dose curve; in most records, active means well fitted curve in the direction sought with a large enough effect; inconclusive means small, poorly fitted or top-dose-only effect, or another doubt; inactive means no such curve, though single readings can be large; an effect the other way counts as inactive or inconclusive.

How the values were obtained:
[1] = qHTS Assay for Identification of Small Molecule Agonists for Thrombopoietin (TPO) Signaling Pathway (AID 917); conditions: TPO signaling pathway reporter cells, agonist qHTS, stimulated with TPO at its EC50; series mostly up to 38.5 µM; further: on the % scale 0 is the no-effect control and ±100 the full control effect
In short: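 Quantitative HTS for pathway activators: compounds were pin-transferred onto IL-3-starved Ba/F3 cells expressing human TPO receptor, TPO was added at its EC50 (26 pM final), and after 24 hrs at 37 C reporter luciferase was measured.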

[2] = molecular target: Muscarinic acetylcholine receptor M1 (Rattus norvegicus) (UniProt P08482); test: qHTS Assay for Antagonists of Acetylcholine Muscarinic M1 Receptor: Kinetic Measurement of Intracellular Calcium Response (AID 943); conditions: M1-expressing cells, kinetic intracellular calcium fluorescence; series mostly up to 35.3 µM;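 further: Fluo-4 calcium signal as peak divided by basal fluorescence over 4 min; nearly all actives have a fitted effect of over 75% in size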
Muscarinic acetylcholine receptor M1 (Rattus norvegicus), sequence (P08482 whole entry, looked up): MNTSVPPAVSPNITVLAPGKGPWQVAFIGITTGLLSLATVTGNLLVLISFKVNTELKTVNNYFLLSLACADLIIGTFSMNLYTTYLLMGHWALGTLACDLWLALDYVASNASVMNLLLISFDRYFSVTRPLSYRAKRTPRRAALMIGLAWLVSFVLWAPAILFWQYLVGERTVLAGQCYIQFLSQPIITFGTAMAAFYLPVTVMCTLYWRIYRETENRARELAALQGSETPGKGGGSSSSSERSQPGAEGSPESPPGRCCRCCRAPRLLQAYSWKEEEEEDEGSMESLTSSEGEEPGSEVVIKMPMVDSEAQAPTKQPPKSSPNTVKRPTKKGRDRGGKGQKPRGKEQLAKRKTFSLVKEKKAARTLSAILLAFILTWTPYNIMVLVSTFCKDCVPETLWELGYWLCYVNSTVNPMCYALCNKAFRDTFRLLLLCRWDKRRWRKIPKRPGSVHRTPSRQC
In short: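 Antagonism is measured as inhibition of the carbachol-evoked calcium rise in CHO cells transfected with rat M1. Cells are dye-loaded, exposed to compound for 10 min, then stimulated with 100 nM carbachol (EC80).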

[3] = molecular target: Muscarinic acetylcholine receptor M1 (Rattus norvegicus) (UniProt P08482); test: qHTS Assay for Antagonists of Acetylcholine Muscarinic M1 Receptor: Measurement of IP-One Response (AID 944); conditions: CHO-M1 cells, IP-One HTRF, antagonist mode; series mostly up to 46.1 µM; further: nearly all actives have a fitted effect of over 75% in size
In short: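 Antagonist mode with rat M1 receptor transfected into CHO cells. Compound is added first for 10 min, carbachol at its EC80 follows for 30 min, and lysis reagents then allow TR-FRET detection of accumulated IP1.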

[4] = molecular target: Pyruvate kinase (Leishmania mexicana) (UniProt Q27686); test: qHTS Validation Assay for Inhibitors of Leishmania Mexicana Pyruvate Kinase (AID 945);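 further: 0% = DMSO only neutral control wells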; conditions: purified L. mexicana pyruvate kinase, enzyme activity, E451W mutant enzyme; series mostly up to 57.5 µM
Pyruvate kinase (Leishmania mexicana), sequence (Q27686 2-499 E452W): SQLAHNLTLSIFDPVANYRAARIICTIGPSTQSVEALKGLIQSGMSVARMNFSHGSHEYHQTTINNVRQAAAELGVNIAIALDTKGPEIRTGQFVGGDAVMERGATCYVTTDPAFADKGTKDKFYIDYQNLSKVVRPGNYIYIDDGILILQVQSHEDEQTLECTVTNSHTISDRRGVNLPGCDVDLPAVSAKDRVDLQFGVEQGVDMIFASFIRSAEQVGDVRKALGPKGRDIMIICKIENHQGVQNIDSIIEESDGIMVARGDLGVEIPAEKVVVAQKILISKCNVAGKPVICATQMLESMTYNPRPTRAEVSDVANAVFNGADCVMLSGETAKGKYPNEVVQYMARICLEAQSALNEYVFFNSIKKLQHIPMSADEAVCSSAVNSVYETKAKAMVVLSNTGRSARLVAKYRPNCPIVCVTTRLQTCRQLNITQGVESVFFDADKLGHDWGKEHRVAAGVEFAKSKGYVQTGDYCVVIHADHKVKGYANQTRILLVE
In short: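 The enzyme is a highly purified E451W mutant of LmPYK used at 0.2 nM. It converts 0.5 mM PEP and 0.1 mM ADP over 1 h at room temperature; product ATP is quantified by luciferase luminescence relative to DMSO controls.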

[5] = molecular target: Pyruvate kinase PKM (Homo sapiens) (UniProt P14618); test: qHTS Assay for Activators of Human Muscle Pyruvate Kinase (AID 954; active means well fitted curve in the direction sought with a large enough effect, not every such curve was filed as active;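 further: 0% = uninhibited enzyme and -100% = no enzyme or full thiadiazolimine inhibition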); conditions: purified human muscle pyruvate kinase, luciferase-coupled luminescence, 1 h; series mostly up to 57.5 µM
Pyruvate kinase PKM (Homo sapiens), sequence (P14618 whole entry, looked up): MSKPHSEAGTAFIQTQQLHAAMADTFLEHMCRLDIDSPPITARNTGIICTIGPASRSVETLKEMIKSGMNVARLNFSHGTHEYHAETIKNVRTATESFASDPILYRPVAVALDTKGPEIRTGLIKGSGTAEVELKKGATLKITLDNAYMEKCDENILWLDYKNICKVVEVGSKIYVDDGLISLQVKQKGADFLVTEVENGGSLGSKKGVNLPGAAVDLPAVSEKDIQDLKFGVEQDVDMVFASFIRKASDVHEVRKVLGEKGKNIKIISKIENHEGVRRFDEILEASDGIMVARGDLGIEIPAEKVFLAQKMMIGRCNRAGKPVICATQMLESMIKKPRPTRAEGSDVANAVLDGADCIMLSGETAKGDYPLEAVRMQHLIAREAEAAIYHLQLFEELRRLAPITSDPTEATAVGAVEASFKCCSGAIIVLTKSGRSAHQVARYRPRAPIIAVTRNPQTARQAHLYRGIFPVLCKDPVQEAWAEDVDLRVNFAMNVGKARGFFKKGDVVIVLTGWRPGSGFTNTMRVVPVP
In short: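 ATP production by PKM2 detected via luciferase luminescence after 1 h room-temperature reaction (0.1 nM enzyme, PEP at Km 0.5 mM, ADP 0.1 mM, pH 7.2 imidazole buffer). Inhibition scaled to no-enzyme control; activation referenced to 0.3 nM enzyme wells.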

[6] = Confirmation and Secondary Assay for Modulators of Hemoglobin Beta Chain Splicing at IVS2 654 locus (AID 910); conditions: HeLa EGFP-654 splicing reporter, GFP fluorescence, 48 h; series mostly up to 46.1 µM;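 further: per-well total GFP intensity by laser scanning cytometry after 2-day treatment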;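 further: potency means the concentration at half of the fitted maximal effect; potency of activators that raise GFP signal by restoring correct splicing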
In short: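 HeLa cells stably carrying EGFP interrupted by mutant beta-globin IVS2-654 intron (CMV-driven) were treated with compound for 2 days at 37C; corrected splicing was scored as total peak GFP intensity per well (488 nm excitation, 500-520 nm emission).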

[7] = Confirmation and Secondary Assay for Modulators of Hemoglobin Beta Chain Splicing at IVS2 705 locus (AID 930); conditions: HeLa EGFP-705 splicing reporter, GFP fluorescence, 48 h; series mostly up to 46.1 µM;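 further: HeLa cells stably expressing the EGFP-705 splicing reporter; GFP fluorescence per well restored by corrected splicing of the IVS2-705 intron in EGFP; % of control where 0% means no effect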
In short: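 Splice-correction reporter: EGFP cDNA split by beta-globin intron 2 bearing the 705 mutation, stably in HeLa. Compound incubation 2 days, 37C; fluorescent objects 5-250 µm summed per well.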

[8] = qHTS Assay for Identification of Small Molecule Agonists for Hypoxia Response Element Signaling Pathway (AID 914; active means well fitted activation curve with a large enough effect in the signal ratio, with a control signal flat, not every such curve was filed as active; the % refers to the signal ratio; further: % of control where 0% means no effect); conditions: ME-180 (cervical carcinoma) HRE-bla reporter, beta-lactamase ratio, CoCl2, 17 h; activation: hits give high values
In short: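 Cells were plated overnight, pin-dosed with compound in a titration series, co-stimulated with EC50 CoCl2 and incubated 17 hours at 37 degrees Celsius. CCF4 substrate was then loaded, and AC50 values came from the 460nm/530nm ratio.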

COc1ccc2c(c1)c(CC(=O)O)c(C)n2Cc1ccc(Cl)cc1
inactive: Potency [1] | Potency [2] | Potency [3] | Potency [4] | outcome [5]

CC1=C(/C=C/C(C)=C/C=C/C(C)=C\C(=O)O)C(C)(C)CCC1
inactive: Potency [6] | outcome [7]

COc1ccc2c(c1)c(CC(=O)O)c(C)n2C(=O)c1ccccc1
inactive: Potency [1] | Potency [2] | Potency [3] | Potency [4] | outcome [5]

Nc1nc2[nH]c(=O)cnc2c(=O)[nH]1
inactive: Potency [1] | Potency [2] | Potency [3] | Potency [4] | outcome [5]

O=C(O)Cc1c[nH]c2ccc(O)cc12
inactive: Potency [1] | Potency [2] | Potency [3] | Potency [4] | outcome [5]

O=c1[nH]c2cc(Cl)ccc2c(O)c1-c1ccc(Oc2ccccc2)cc1
inactive: Potency [1] | Potency [3] | Potency [4] | outcome [5]

CCCCCCC/C=C\CCCCCCCCC(=O)O
inactive: activation [8] -14% | Potency [1] | Potency [2] | Potency [3] | Potency [4] | outcome [5]

O=c1onc2n1-c1cc(Br)ccc1OC2
inactive: Potency [1] | Potency [2] | Potency [3] | Potency [4] | outcome [5]

OC[C@H]1O[C@@H](n2cnc3cncnc32)[C@H](O)[C@@H]1O
active: Potency [6] 1260 nM
inactive: outcome [7]

COc1ccc(C(=O)NCc2cccnc2)cc1C(=O)NCc1cccnc1
inactive: Potency [1] | Potency [2] | Potency [3] | Potency [4] | outcome [5]

Cc1ccc([N+](=O)[O-])cc1S(=O)(=O)N(C)C
inactive: Potency [1] | Potency [2] | Potency [3] | Potency [4] | outcome [5]

CCCn1c(=O)c2c(ncn2C)n(CCC)c1=O
inactive: activation [8] 3.52% | Potency [1] | Potency [2] | Potency [4] | outcome [5]

O=C1OC(=O)C2C3CCC(O3)C12 (stereo unspecified)
inactive: Potency [6] | outcome [7]
